# Source: PubChem BioAssay AID2100 (National Center for Advancing Translational Sciences (NCATS), 2009)
# The campaign covered roughly 300,000 compounds. About 1,200 (0.4%) were called active. Not shown: some 3% with an inconclusive outcome. For the sample, actives were picked, then their nearest neighbours and some compounds at random. Unmarked numbers belong to inactive results. Calls follow the shape of the dose curve; as a rule, active = well fitted inhibition curve with a large enough effect; inconclusive = small, poorly fitted or top-dose-only effect, or another doubt; inactive = no such curve, though single readings can be large or run the other way.
# Molecular target: Lysosomal alpha-glucosidase (Homo sapiens) (UniProt P10253)
# Experiment: qHTS Assay for Inhibitors and Activators of Human alpha-Glucosidase Cleavage of Glycogen;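 also: the screen sought inhibitors and activators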;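 as to activity change, negative = inhibition: 0% = full enzyme reaction and -100% = no-enzyme basal signal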
# Conditions: recombinant GAA, glycogen substrate, Amplex Red glucose oxidase fluorescence; series mostly up to 76.4 µM; activity change, negative = inhibition: at the top concentration
# From the text: NIH Chemical Genomics Center [NCGC] NIH Molecular Libraries Probe Production Centers Network [MLPCN] MLPCN Grant: R03 MH084841-01 Assay Submitter (PI): Wei Zheng NCGC Assay Overview: Alpha-glucosidase is responsible for the hydrolysis of terminal, non-reducing 1,4-linked alpha-D-glucose residues, which releases alpha-D-glucose. It is a lysosomal hydrolase that is required for the degradation of a small percentage (1-3%) of cellular glycogen in humans. Deficiency of this enzyme results in glycogen-storage disease type II (GSDII), also referred to as Pompe disease, an autosomal recessive disorder. Structurally normal glycogen is accumulated in the lysosomes and cytoplasm in affected patients, primarily in muscle tissues. Excessive glycogen storage within lysosomes may interrupt normal functioning of other organelles and leads to cellular injury. In turn, this leads to enlargement and dysfunction of the entire organ involved (eg: cardiomyopathy and muscle weakness). It has been reported that the improper folding and trafficking of alpha-glucosidase resulting from genetic mutations may account for a significant number of Pompe patients. […] We optimized this alpha-glucosidase assay in 1536-well plate format for identification of novel small molecule inhibitors or activators with structures other than the sugar analogs in order to develop new pharmacological chaperones. Previous assays of alpha-Glucosidase have utilized a non-natural fluorescent substrate to probe enzyme activity. The present assay measures enzyme activity on glycogen using a coupled-assay system to glucose oxidase.
# NCGC Assay Protocol Summary: This is an enzyme assay using glycogen from bovine liver (Sigma catalog #: G0885) as the substrate and recombinant human alpha-glucosidase as the enzyme preparation. Upon hydrolysis of the substrate, the glucose product can be detected using the Amplex Red Glucose Oxidase Assay Kit (Invitrogen catalog #: A22189). The product of this reaction can be read with a fluorescence plate reader with an excitation at 573 nm and an emission at 610 nm. Data were normalized to the controls for basal activity (without enzyme) and 100% activity (with enzyme). The AC50 values were determined from concentration-response data modeled with the standard Hill equation. Assay buffer for enzyme reaction: 50 mM citric acid (titrated with potassium phosphate to pH 5.0), 0.01% Tween-20 (pH 5.0 is an optimal condition for this enzyme assay) Assay buffer for Amplex Red reaction: Tris-HCl, pH 7.5 1536-well assay protocol for the alpha-glucosidase assay: (1) Add 2 ul/well alpha-glucosidase enzyme solution (4 nM final) (2) Add 23 nL compounds in DMSO solution. The final titration was 0.7 nM to 77 uM. (3) Add 1 ul of glycogen substrate solution (30 ug) (4) Incubate at 37 C for 40 min (5) Add 2 ul tris-HCl buffer with Amplex Red reagents (6) Incubate 45 min at room temperature. (7) Detect the assay plate in a ViewLux plate reader (PerkinElmer) with Ex=573 nm and Em=610nm. Keywords: Alpha-glucosidase, Pompe Disease, pharmacological chaperone, chaperone therapy, high throughput screening, alpha-glucosidase inhibitor, MLSMR, MLSCN, NIH Roadmap, qHTS and NCGC
# Potency is read from the fitted curve at half-maximal effect.
SMILES,"activity change, negative = inhibition",Potency
Oc1cc2c(cc1CN1CCN(c3ccccc3)CC1)OCO2,,2 µM (active)
CC(C)c1ccc(O)c(CN2CCN(c3ccccc3)CC2)c1,13.9%,
Fc1ccc(N2CCN(Cc3ccc4c(c3)OCO4)CC2)cc1,-3.55%,
Cc1ccc(NC(=O)N(Cc2ccc3c(c2)OCO3)C2CCN(Cc3ccccc3)CC2)cc1F,-5.75% [at 76.3 µM],
Cn1cc(/C=C/c2nc3ccccc3c(=O)n2-c2ccccc2)c2ccccc21,-5.95% [at 76.3 µM],
